Reference: PubChem BioAssay AID1159580 (chemical genetic matrix, 2015)
Several values for one entry are separate records, joined by “and”; a condition that tells them apart may be missing. Equal entries are not always repeated. The campaign covered roughly 5,500 compounds. About 2,000 (36%) were called active. Inconclusive results (about 18%) are left out. Rule as the data show it: active = normalized growth mostly below about 0.91 (no sharp cut-off); inconclusive = no clear call, values can overlap the other calls; inactive = mostly above about 0.92. Some of the results follow.

Assay: chemical genetic growth profiling, strain panel (AID 1159580);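 also: tested at 20 µM; growth read once vehicle control cultures reached saturation at 30 °C; 1 = growth at the plate median or of vehicle wells; lower values mean less growth of the strain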
Conditions: growth OD

Measured: normalized growth

CN1C(C)(C)CCCC1(C)C
inactive: S. cerevisiae deletion strains, locus YAL013W, strain DEP1, hits give low values 1.02 and 1.01 | S. cerevisiae deletion strains, locus YAL040C, strain CLN3, hits give low values 1.07 | S. cerevisiae deletion strains, locus YBR021W, strain FUR4, hits give low values 1.01 | S. cerevisiae deletion strains, locus YBR229C, strain ROT2, hits give low values 1.02 | S. cerevisiae deletion strains, locus YCL029C, strain bik1, hits give low values 0.988 | S. cerevisiae deletion strains, locus YCL061C, strain MRC1 (second series), hits give low values 0.994 | S. cerevisiae deletion strains, locus YDL035C, strain GPR1, hits give low values 1.02 | S. cerevisiae deletion strains, locus YDL074C, strain BRE1, hits give low values 1.06 | S. cerevisiae deletion strains, locus YDL101C, strain DUN1, hits give low values 1.02 | S. cerevisiae deletion strains, locus YDL134C, strain PPH21, hits give low values 1.02 | S. cerevisiae deletion strains, locus YDL185W, strain tfp1, hits give low values 0.993 | S. cerevisiae deletion strains, locus YDL192W, strain arf1, hits give low values 0.978 | S. cerevisiae deletion strains, locus YDR101C, strain arx1, hits give low values 0.969 | S. cerevisiae deletion strains, locus YDR150W, strain NUM1, hits give low values 1.02 and 1 | S. cerevisiae deletion strains, locus YDR162C, strain NBP2, hits give low values 1.04 | S. cerevisiae deletion strains, locus YDR318W, strain mcm21, hits give low values 0.99 | S. cerevisiae deletion strains, locus YDR363W, strain ESC2, hits give low values 0.997 | S. cerevisiae deletion strains, locus YDR388W, hits give low values 0.998 | S. cerevisiae deletion strains, locus YDR502C, strain sam2, hits give low values 1.02 | S. cerevisiae deletion strains, locus YEL061C, strain CIN8, hits give low values 1.02 | S. cerevisiae deletion strains, locus YER002W, strain NOP16, hits give low values 1.02 | S. cerevisiae deletion strains, locus YER110C, hits give low values 0.992 | S. cerevisiae deletion strains, locus YER155C, strain BEM2, hits give low values 1.02 | S. cerevisiae deletion strains, locus YER167W, strain BCK2, hits give low values 1.02 | S. cerevisiae deletion strains, locus YGL078C, strain dbp3, hits give low values 1.01 | S. cerevisiae deletion strains, locus YGL086W, strain mad1, hits give low values 0.996 | S. cerevisiae deletion strains, locus YGL248W, strain PDE1, hits give low values 1.03 | S. cerevisiae deletion strains, locus YGR078C, strain PAC10, hits give low values 1.04 | S. cerevisiae deletion strains, locus YGR135W, strain pre9, hits give low values 1.01 | S. cerevisiae deletion strains, locus YGR229C, strain SMI1, hits give low values 1.03 and 0.995 | S. cerevisiae deletion strains, locus YGR252W, strain gcn5, hits give low values 0.907 | S. cerevisiae deletion strains, locus YHR030C, strain SLT2, hits give low values 1.01 | S. cerevisiae deletion strains, locus YHR079C, strain IRE1 (second series), hits give low values 0.988 | S. cerevisiae deletion strains, locus YHR094C, strain hxt1, hits give low values 1 | S. cerevisiae deletion strains, locus YHR129C, strain ARP1, hits give low values 1.01 | S. cerevisiae deletion strains, locus YHR200W, strain rpn10, hits give low values 0.997 | S. cerevisiae deletion strains, locus YIL066C, strain RNR3, hits give low values 1.03 | S. cerevisiae deletion strains, locus YIL073C, strain SPO22, hits give low values 0.991 | S. cerevisiae deletion strains, locus YIL125W, strain kgd1, hits give low values 1.01 | S. cerevisiae deletion strains, locus YIR030C, strain dcg1, hits give low values 0.999 | S. cerevisiae deletion strains, locus YJL095W, strain BCK1, hits give low values 1.03 | S. cerevisiae deletion strains, locus YJL134W, strain LCB3, hits give low values 1.01 | S. cerevisiae deletion strains, locus YJL168C, strain set2, hits give low values 0.993 | S. cerevisiae deletion strains, locus YJL187C, strain SWE1 (second series), hits give low values 1.04 | S. cerevisiae deletion strains, locus YJR043C, strain POL32, hits give low values 1 | S. cerevisiae deletion strains, locus YJR075W, strain HOC1, hits give low values 1.02 | S. cerevisiae deletion strains, locus YKL009W, strain mrt4, hits give low values 0.962 | S. cerevisiae deletion strains, locus YKL068W, hits give low values 1 | S. cerevisiae deletion strains, locus YKL085W, strain MDH1 (second series), hits give low values 1.01 | S. cerevisiae deletion strains, locus YKL085W, strain MDH1, hits give low values 1.01 | S. cerevisiae deletion strains, locus YKL190W, strain CNB1, hits give low values 1.01 | S. cerevisiae deletion strains, locus YKR001C, strain vps1, hits give low values 0.994 | S. cerevisiae deletion strains, locus YLR039C, strain RIC1, hits give low values 1.03 | S. cerevisiae deletion strains, locus YLR058C, strain SHM2, hits give low values 1.02 | S. cerevisiae deletion strains, locus YLR102C, strain apc9, hits give low values 0.998 | S. cerevisiae deletion strains, locus YLR262C, strain YPT6, hits give low values 1.02 | S. cerevisiae deletion strains, locus YLR268W, strain sec22, hits give low values 1.01 | S. cerevisiae deletion strains, locus YLR330W, strain CHS5, hits give low values 1.01 | S. cerevisiae deletion strains, locus YLR342W, strain FKS1 (second series), hits give low values 0.996 | S. cerevisiae deletion strains, locus YLR371W, strain rom2, hits give low values 0.984 | S. cerevisiae deletion strains, locus YLR418C, strain cdc73, hits give low values 1 | S. cerevisiae deletion strains, locus YML016C, strain PPZ1, hits give low values 1.02 | S. cerevisiae deletion strains, locus YML032C, strain rad52, hits give low values 0.995 | S. cerevisiae deletion strains, locus YML124C, strain tub3, hits give low values 1 | S. cerevisiae deletion strains, locus YMR078C, strain ctf18, hits give low values 0.999 | S. cerevisiae deletion strains, locus YMR223W, strain ubp8, hits give low values 0.983 | S. cerevisiae deletion strains, locus YMR263W, strain SAP30, hits give low values 1.03 | S. cerevisiae deletion strains, locus YMR307W, strain GAS1, hits give low values 1.04 | S. cerevisiae deletion strains, locus YNL067W, strain RPL9B, hits give low values 1.03 | S. cerevisiae deletion strains, locus YNL128W, strain TEP1, hits give low values 1.03 | S. cerevisiae deletion strains, locus YNL153C, strain GIM3, hits give low values 1.04 and 1.01 | S. cerevisiae deletion strains, locus YNL175C, strain NOP13, hits give low values 1 | S. cerevisiae deletion strains, locus YNL197C, strain WHI3, hits give low values 1 | S. cerevisiae deletion strains, locus YNL224C, strain SQS1, hits give low values 1.01 | S. cerevisiae deletion strains, locus YNL233W, strain BNI4, hits give low values 1.04 | S. cerevisiae deletion strains, locus YNL250W, strain rad50, hits give low values 1 | S. cerevisiae deletion strains, locus YNL271C, strain bni1, hits give low values 0.99 | S. cerevisiae deletion strains, locus YNL298W, strain CLA4, hits give low values 0.996 | S. cerevisiae deletion strains, locus YNL307C, strain MCK1, hits give low values 0.993 | S. cerevisiae deletion strains, locus YNL322C, strain KRE1, hits give low values 1.02 | S. cerevisiae deletion strains, locus YNR052C, strain pop2, hits give low values 0.982 | S. cerevisiae deletion strains, locus YOL006C, strain TOP1, hits give low values 1.06 | S. cerevisiae deletion strains, locus YOL012C, strain htz1 1.39 | S. cerevisiae deletion strains, locus YOL147C, strain pex11, hits give low values 0.996 | S. cerevisiae deletion strains, locus YOR061W, strain CKA2, hits give low values 1.01 | S. cerevisiae deletion strains, locus YOR069W, strain VPS5, hits give low values 1.01 | S. cerevisiae deletion strains, locus YOR083W, strain WHI5 (second series), hits give low values 1.02 | S. cerevisiae deletion strains, locus YOR136W, strain idh2, hits give low values 0.987 | S. cerevisiae deletion strains, locus YOR144C, strain elg1, hits give low values 0.99 | S. cerevisiae deletion strains, locus YOR184W, strain ser1, hits give low values 0.962 | S. cerevisiae deletion strains, locus YOR316C, strain cot1, hits give low values 1 | S. cerevisiae deletion strains, locus YPL055C, strain LGE1, hits give low values 1.05 and 1.01 | S. cerevisiae deletion strains, locus YPL241C, strain CIN2, hits give low values 1.02 | S. cerevisiae deletion strains, locus YPR119W, strain clb2, hits give low values 1.01 | S. cerevisiae deletion strains, locus YPR141C, strain kar3, hits give low values 0.994 | S. cerevisiae deletion strains, locus YPR163C, strain tif3, hits give low values 0.998 | S. cerevisiae deletion strains, locus YPR167C, strain met16, hits give low values 0.998 | S. cerevisiae deletion strains, strain wtn01, hits give low values 1.02 | S. cerevisiae strains, strain wild type, hits give low values 1.02
